Assay outcomes from PubChem.
Marburg entry inh = qHTS for inhibitors of binding or entry into cells for Marburg Virus | 300,000 tested, 1.8% active | AID 540276, 2011 | Potency, µM (titrated, usually from 37.8 µM), for inactives: at the top dose activity change, negative = inhibition, usual class: inhibitors | Marburg virus pseudotyped entry inhibition, cell reporter; calls by dose curve; tested in HEK293 cells; note: potency is the fitted concentration of half-maximal effect
HCMV antiviral = qHTS Assay for inhibitors of the human cytomegalovirus (HCMV) | HFF cells, HCMV-luciferase reporter, 72 h; stronger effect = lower value | activity change, negative = inhibition, % at 57.5 µM | 410,000 tested, 4.5% active; in the data active = activity change below about -60%; inconclusive = no clear call, values can overlap the other calls; inactive = above about -39%
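Inhibition of viral replication was scored as loss of reporter luminescence in HFFs infected with HCMV-luciferase (MOI 1 PFU/cell) for 72 h; compounds tested at 2 doses, normalized to buffer and Salinomycin controls.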
Pf growth 96h = Primary qHTS for delayed death inhibitors of the malarial parasite plastid, 96 hour incubation | P. falciparum luciferase reporter growth, 96 h | Potency, µM (titrated, usually from 28.7 µM), for the others: at the highest dose activity change, negative = inhibition, hits mostly inhibitors | 320,000 tested, 6.9% active; note: potency is the fitted concentration of half-maximal effect
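P. falciparum expressing integrated firefly luciferase grown in erythrocytes (2% hematocrit, 0.05% parasitemia final) with compounds for 96 hours at 37 C, 5% CO2. Growth inhibition read as loss of luminescence after adding luciferase detection reagent.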
Pf growth 48h = Primary qHTS for delayed death inhibitors of the malarial parasite plastid, 48 hour incubation | P. falciparum luciferase growth in erythrocytes, 48 h | Potency, µM (series often up to 28.7 µM), for inactives: at the top dose activity change, negative = inhibition, most hits filed as inhibitors | 310,000 tested, 5.9% active | AID 504832, 2011; note: potency is the fitted concentration of half-maximal effect
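Growth was read as firefly luciferase luminescence after a 48 h, 37 C, 5% CO2 exposure of compounds to reporter-bearing P. falciparum cultures (0.1% parasitemia, 2% hematocrit final) in Albumax-supplemented RPMI 1640.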
Lassa entry inh = qHTS for Inhibitors of binding or entry into cells for Lassa Virus; 300,000 tested, 1.2% active; Lassa virus pseudotype entry inhibition, cell reporter; Potency, µM (doses to about 37.9 µM), inactives show top-dose activity change, negative = inhibition, most hits filed as inhibitors; calls by dose curve; tested in HEK293 cells; note: potency is the fitted concentration of half-maximal effect; nearly all actives have a fitted effect of over 50% in size
HCV inhibitor = qHTS Assay for Inhibitors of Hepatitis C Virus (HCV); Huh7.5.1 HCVcc-Cre infection, luciferase reporter, 44 h; Potency, µM (top dose mostly 41.8 µM), for the others: top-dose activity change, negative = inhibition, hits mostly inhibitors; 340,000 tested, 3.4% active; AID 651820, 2012; note: potency is the fitted concentration of half-maximal effect
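Luciferase read-out (15 sec integration) after a 15 min room-temperature substrate step quantifies HCVcc-Cre infection. Cells, 1,000 per well, had compound added 4 h post-plating, then virus at ~0.5 moi, and were cultured 44 h.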
The depositor's hits bear a star; [ ] = another dose, or the depositor's remark. This is a sample that favours compounds with a hit; in the whole collection about 14% have one here. Unless noted, calls come from the whole dose curve; as a rule, active = well fitted inhibition curve with a large enough effect; inconclusive = small, poorly fitted or top-dose-only effect, or another doubt; inactive = no such curve, though single readings can be large or run the other way. % is set by controls: 0 for no effect and ±100 for the full control effect.

`COc1ccc(Cl)cc1NC(=O)NC(C)c1ccncc1` (stereo not drawn) gave Marburg entry inh -2%, HCMV antiviral 1, Pf growth 96h inconclusive, Pf growth 48h inconclusive, Lassa entry inh 4% and HCV inhibitor 7.1µM*.
`CC1(C)C(=O)N(c2ccccc2)C1c1ccccc1O` (stereo not drawn) gave Marburg entry inh inconclusive, HCMV antiviral 19, Pf growth 96h 35%, Pf growth 48h inconclusive, Lassa entry inh inconclusive and HCV inhibitor -6%.
Screening O=C(Cn1c(SCc2ccccc2F)nc2cccnc21)Nc1ccc(F)c(Cl)c1 returned HCMV antiviral 15 and Lassa entry inh 10%[46.1 µM].
For CC1Cn2c(nnc2-c2cc3ccccc3cc2O)S1 (stereo not drawn) the results were Marburg entry inh 3%, HCMV antiviral -6, Pf growth 48h 1.7µM*, Lassa entry inh 26% and HCV inhibitor inconclusive.
For Cc1cccc(C)c1-n1nnnc1C1(C)CCC(=O)N1CCCN1CCOCC1 (stereo not drawn) the results were HCMV antiviral -7.
Screening CC(C)=CC(=O)Nc1cccc(S(=O)(=O)NC2=NCCCCC2)c1 returned HCMV antiviral 4 and HCV inhibitor -1%.
`O=C(C1COc2ccccc2O1)N1CCN(c2ccccc2F)CC1` (stereo not drawn) gave Marburg entry inh 1%, HCMV antiviral 90, Pf growth 96h inconclusive, Pf growth 48h 12µM*, Lassa entry inh 3% and HCV inhibitor -9%.
CCOc1ccc(-c2[nH]ncc2Oc2cccc(OC)c2)c(O)c1 was read as Marburg entry inh inconclusive, HCMV antiviral 20, Pf growth 96h inconclusive, Pf growth 48h inconclusive, Lassa entry inh inconclusive and HCV inhibitor inconclusive.
C=CCN1C(=O)c2ccccc2Sc2ccc(C(=O)N3CCN(C)CC3)cc21 was read as Marburg entry inh -29%, HCMV antiviral -11, Pf growth 96h 9.3µM*, Pf growth 48h inconclusive, Lassa entry inh -2% and HCV inhibitor inconclusive.
Screening Cc1oc(-c2cccc(Cl)c2)nc1CS(=O)(=O)CC(=O)NC(C)CCc1ccccc1 (stereo not drawn) returned Marburg entry inh inconclusive, HCMV antiviral -8 and Lassa entry inh -14%[46.1 µM].
Screening COC(=O)C1(S(=O)(=O)c2cc(Br)cc3c2N(C(C)=O)CC3)CC1 returned Marburg entry inh 2%, Pf growth 96h 77%, Pf growth 48h 9.3µM*, Lassa entry inh 8% and HCV inhibitor 7%.
For Cc1ccc(-n2nc3c(=O)n(CCCC(=O)NCCc4ccccc4Cl)nc(C)c3c2C)cc1 the results were HCMV antiviral 28 and Lassa entry inh 3%[46.1 µM].
Screening CC(C)(C)c1ccc(Cn2cnc(-c3ccc([N+](=O)[O-])cc3)c2)cc1 returned Marburg entry inh inconclusive, HCMV antiviral 56, Pf growth 96h inconclusive, Pf growth 48h 67%, Lassa entry inh 8.9µM* and HCV inhibitor inconclusive.
Screening O=C(Nc1cccc(Cl)c1)NC1CCN(C2CCCCC2)C1 (stereo not drawn) returned Marburg entry inh inconclusive, HCMV antiviral 40, Pf growth 96h 12µM*, Pf growth 48h inconclusive, Lassa entry inh -13%[46.1 µM] and HCV inhibitor inconclusive.
For Cc1sc2nc(SCc3ccccc3)n(Cc3ccco3)c(=O)c2c1C the results were Marburg entry inh inconclusive, HCMV antiviral -36, Pf growth 96h -28%, Pf growth 48h 2%, Lassa entry inh inconclusive and HCV inhibitor -10%.
For O=C(c1cn(-c2ccccc2)nc1-c1cccs1)N1CCN(c2ccc(F)cc2)CC1 the results were Marburg entry inh inconclusive, HCMV antiviral -21, Pf growth 96h 9.3µM*, Pf growth 48h inconclusive, Lassa entry inh inconclusive and HCV inhibitor inconclusive.
O=C(c1ccc([N+](=O)[O-])s1)N1CCN(c2ccccn2)CC1 was read as Marburg entry inh 1%[46.1 µM], HCMV antiviral -61*, Pf growth 96h inconclusive, Pf growth 48h inconclusive, Lassa entry inh 0% and HCV inhibitor inconclusive.
`Cc1cc(C)cc(N(CC(=O)NCc2ccccc2Cl)S(=O)(=O)c2c(C)noc2C)c1` gave Marburg entry inh inconclusive, HCMV antiviral -4 and Lassa entry inh -19%[46.1 µM].
Screening CCN(Cc1cc(=O)oc2cc(C)ccc12)c1ccccc1 returned HCMV antiviral 4, Pf growth 96h inconclusive, Pf growth 48h inconclusive and HCV inhibitor 22µM*.
For CC(=O)N1CCN(CC(=O)Nc2ccccc2Sc2ccc(Cl)cc2)CC1 the results were Marburg entry inh -14%, HCMV antiviral -71*, Pf growth 96h inconclusive, Pf growth 48h inconclusive, Lassa entry inh 5µM* and HCV inhibitor inconclusive.
`COc1ccc([C@H]2CC(=O)C=C(c3ccc4cc[nH]c4c3)C2)cc1` gave HCMV antiviral -13, Pf growth 96h inconclusive, Pf growth 48h inconclusive and HCV inhibitor inconclusive.
Cc1nn(Cc2ccc(Cl)cc2Cl)c(C)c1NC(=O)C1C2CCC(O2)C1C(=O)O (stereo not drawn) was read as Marburg entry inh -24%[46.1 µM], HCMV antiviral -64*, Pf growth 96h inconclusive, Pf growth 48h inconclusive, Lassa entry inh 5% and HCV inhibitor inconclusive.
COc1ccccc1C1(CC(=O)N2CCCCC2)CCOC(C(C)C)C1 (stereo not drawn) was read as Marburg entry inh inconclusive, HCMV antiviral -4, Pf growth 96h 15µM*, Lassa entry inh -4% and HCV inhibitor 16%.
Screening CCOC(=O)C(CNc1ccc(OCc2ccccc2)cc1)NC(=O)c1ccccc1 (stereo not drawn) returned HCMV antiviral 22.
Cc1nc(N)sc1-c1csc(Nc2ccc(S(N)(=O)=O)cc2)n1 was read as HCMV antiviral -15, Pf growth 96h -23%, Pf growth 48h 13% and HCV inhibitor 10µM*.
CCN1CCCc2cc(CN(CCN3CCOCC3)C(=S)Nc3ccccc3C)ccc21 was read as HCMV antiviral -12, Pf growth 96h inconclusive, Pf growth 48h -11% and HCV inhibitor 5%.
For COc1ccc(S(=O)(=O)N2CCN(c3cnccn3)CC2)cc1OC the results were Marburg entry inh inconclusive, HCMV antiviral 39, Lassa entry inh 0%[46.1 µM] and HCV inhibitor 37%.
`C[C@H](O)[C@@H]1C(=O)N2CCc3c([nH]c4ccccc34)[C@@H]2C[C@@H]1N(C)C(=O)Nc1ccc(Br)cc1` gave HCMV antiviral -1.
Screening Cc1cccc(CNC(=O)Cn2nc(C)c3nn(-c4ccc(Cl)cc4)c(C)c3c2=O)c1 returned HCMV antiviral 6 and Lassa entry inh 0%[46.1 µM].
